Data on 35 compounds can be found in PubChem BioAssay.

The nature of this experiment: binders of probe aHhip on microarray, primary screen, stem cell growth factor project, biochemical, small-molecule microarray, fluorescence 635/667 (AID 1087).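 Note: score merges spot fluorescence at 667nm with spot signal to noise ratio.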 Particulars: higher = more signal.
For the compound `CC#CC(=O)Oc1ccc(Br)cc1C=CC(=O)OCC`, the composite z-score came out at 0.095. Consider `CCCC(=O)N(CCc1c[nH]c2ccccc12)[C@@H]1CC(C(=O)NCCO)=C[C@H](Oc2c(I)cc(CO)cc2OC)[C@H]1O`, for which the composite z-score was -0.214. Next, `COCCOC(=O)N1C(=O)[C@@]2(c3ccccc31)[C@H](C(=O)N1CCCCCCC1)[C@H]1C(=O)O[C@H](c3ccccc3)[C@H](c3ccccc3)N1[C@@H]2c1ccc(OCCO)cc1`: 3.98; `CCOC(=O)C[C@H]1[C@H](OC(=O)c2cc3ccccc3oc2=O)[C@@H](NC(=O)CC(C)C)c2cc(OCCCO)ccc2N1C(=O)c1ccccc1`: 0.0373. For the compound `O=C1OCC=C[C@H]2OC34C=CCN(CCN5CCOCC5)C(=O)[C@H]3N(CCO)C(=O)[C@@H]4[C@@H]12` (stereo not given in full), the composite z-score was -0.412. `COCC(=C=CC[C@H](O)c1cccc(OCCO)c1)CCO` showed a composite z-score of -0.0645. Next, `C#CCN1[C@H](/C=C/C2CC2)[C@H](Cc2ccccc2)OC(=O)[C@@H]1Cc1ccccc1`: 0.0373; `O[C@@H](Cc1ccccc1)[C@@H](/C=C/C1CC1)NCc1cccc(Cl)c1`: -0.0994; `C=C(/C(=C/C[C@H](OC(C)=O)c1ccc(OCCO)cc1)c1cc(C(=O)OC)ccc1OC)C(C)C`: -0.175.

`CCCC[C@@H]1C[C@H]1[C@@H](NC(=O)c1cccnc1)c1ccc(Cl)cc1`: the composite z-score is 0.216. The value for `CC(C)[C@@H](C(=O)O)n1cc(C2(O)CCCCC2)nn1` was -0.218; that for `CC(C)CCC[C@@H](C)[C@H]1CC[C@@]2(C)C3=C(CC[C@]12C)[C@@]1(C)CC[C@H](OC(=O)c2ccc(C(F)(F)F)nc2)C(C)(C)C1CC3` (stereo not given in full) was 0.223. In turn, `O=C1O[C@@H](c2ccccc2)[C@@H](c2ccccc2)N2[C@@H](c3ccc(OCCO)cc3)[C@]3(C(=O)Nc4ccc(C#CC5=CCCCC5)cc43)[C@@H](C(=O)N3CCCCCCC3)[C@H]12` had a composite z-score of 0.354.

`CC(C)NC(=O)[C@@]1(Cc2ccccc2I)c2ccccc2C(=O)N(Cc2ccccc2Cl)[C@H]1c1ccc(CO)cc1`: the composite z-score is -0.0994. The value for `COc1ccc([Si](C)(C)[C@H]2[C@H](CCO)O[C@@]3(C(=O)N(Cc4ccccc4)c4ccc(N5CCCCC5=O)cc43)[C@@H]2C)cc1` was -0.0645; that for `COc1ccc([C@H]2C[C@H]3C(Br)=C[C@@]2(CO)C(=O)[C@]32CO2)cc1` was -0.175. Next, `CO[C@H]1O[C@H](CO)[C@@H](OC(=O)Nc2ccc(Oc3ccccc3)cc2)[C@H](OC(=O)Nc2ccc3c(c2)OCO3)[C@@H]1OC(=O)Nc1ccc2c(c1)OCO2`: 0.28; `O=C(NC1CC1)[C@@H]1c2ccccc2C(=O)N(C2Cc3ccccc3C2)[C@H]1c1ccc(CO)cc1`: 1.38. Take `CC(C)=CCCC(C)=CC(O)C1C=CC2C(=O)N(c3ccccc3)C(=O)C2N1Nc1ccc(C(C)C)cc1` (stereo not given): the composite z-score was -0.13.

Compound `C=CC[C@]1(C(N)=O)N=C(c2ccc(OCCCO)cc2)O[C@H]1c1ccccc1` yielded a composite z-score of -0.0296.

`COc1cc2c(cc1O)C(c1cccs1)N(Cc1cccc(OC(F)(F)F)c1)CC2` (stereo not given) gave a composite z-score of -0.164. The value for `C=C(CCCC)C(=O)CC[C@@H](OC(C)=O)c1ccc(CO)o1` was 0.0505.

Compound `O=C(CS)NCCCCCNC(=O)[C@H]1C[C@H]2C(=O)NCC(=O)N2[C@H]1c1ccc(O)cc1` displayed a composite z-score of -0.204. The value for `COC(=O)[C@H](Cc1ccccc1)N[C@H](/C=C/C1CC1)[C@@H](O)Cc1ccccc1` was -0.132; that for `C=C(CCCC)C(=O)CC[C@H](OC(=O)c1cccnc1)c1ccc(OCCO)cc1` was -0.0994. The value for `O=C1O[C@@H](c2ccccc2)[C@@H](c2ccccc2)N2[C@@H](c3ccccc3OCCO)[C@]3(C(=O)Nc4ccc(C#CC5(O)CCCCCC5)cc43)[C@@H](C(=O)N3CCN(c4ncccn4)CC3)[C@H]12` was -0.137; that for `C=CCN1C(=O)[C@]2(O[C@H](CCO)[C@@H]([Si](C)(C)c3ccc(OC)cc3)[C@@H]2C)c2cc(N(C=O)c3ccccc3)ccc21` was 0.0021. For the compound `C=C(C(=O)CC[C@H](OC(C)=O)c1ccccc1OCCO)C(C)C`, the composite z-score was found to be 0.0854. Next, `COC(=O)[C@@]1(Cc2ccc(OC)cc2)[C@H]2c3cc(C(=O)N4CCCC4)n(Cc4nc5ccccc5[nH]4)c3C[C@H]2CN1C(=O)c1ccccc1`: -0.229. Regarding `CC(c1ccccc1)C(O)C1C=CC2C(=O)N(c3ccccc3)C(=O)C2N1Nc1ccccc1` (stereo not given), the composite z-score was found to be 0.179. Next, `CCCC[C@H]1C[C@@H]1[C@@H]1N(P(=O)(c2ccccc2)c2ccccc2)C[C@@](O)(c2ccccc2)CC12CC2`: 0.893; `COCC(=C=CC[C@H](O)c1ccccc1OCCO)CCO`: 0.0373. Consider `O=C1C[C@@](C(=O)NCc2ccccc2)(c2ccc([N+](=O)[O-])cc2)[C@@H](c2ccc(CO)cc2)N1CC12CC3CC(CC(C3)C1)C2`, for which the composite z-score is -0.0994. Compound `COC(=O)c1c(CC[C@@H](CO)NC(=O)N[C@H](Cc2ccccc2)Cn2cc(-c3ccccn3)nn2)oc(C(C)=O)c1C(=O)OC` registered a composite z-score of -0.271. `COC(=O)[C@]1(CCC(=O)OC(C)(C)C)N=C(c2ccc(OCCCO)cc2)O[C@@H]1c1ccccc1`: the composite z-score was -0.233.
